The results in this text go back to PubChem BioAssay (NCI).

Some test systems named below: T-47D breast; BT-549 breast; MDA-MB-435 melanoma; SW-620 colon; MCF7 breast; HCT-116 colon; HCC-2998 colon; KM12 colon.
Common to all, as to assay: NCI-60 one-dose screen, 48 h (100 = growth as untreated, 0 = no growth, -100 = all killed)
What all share (settings): 10 µM unless noted

This is part of a sample that, as a whole, favours compounds with a hit. Of some 83,000 tested, about 20% had one in any assay.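 Single-dose data. Exposure time 48 hours. Values below 10 considered active.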 A number with no mark means an inactive call. Activity calls are given as the source filed them.

For `O=C(CCCN1CCOCC1)Nc1ccc(Cn2nnc3c2C(=O)c2nnn(Cc4ccc(NC(=O)CCCN5CCOCC5)cc4)c2C3=O)cc1`, the growth in the assay with T-47D breast is -16.5% (active); in the assay on BT-549 breast, 42.6%; in the assay with MDA-MB-435 melanoma it was -78.9% (active); in the assay with SW-620 colon, 30.2%; with MCF7 breast it was -58.6% (active); in the assay with HCT-116 colon it was 0.281% (active). The growth with HCC-2998 colon is 13.1%; in the assay on KM12 colon it was 65.3%.

Consider `COc1ccc2nc3cc(Cl)ccc3c(NCCNCC(O)CO)c2c1` (stereo not given), for which the growth in the assay with T-47D breast is 21.7%; in the assay with BT-549 breast, 44.3%; in the assay on MDA-MB-435 melanoma, 28.3%; in the assay with SW-620 colon, 15.2%; with MCF7 breast, 9.17% (active); in the assay with HCT-116 colon, 9.6% (active). Further, the growth with HCC-2998 colon was 44.8%; in the assay on KM12 colon, 20.7%.

Turning to `CCCCCCCCCCCCCCCCCCNC(=O)[C@H]1CSC(c2ccc(F)c(OC)c2)N1` (stereo not given in full), the growth in the assay on T-47D breast was -72.3% (active); with BT-549 breast, -75.9% (active); in the assay with MDA-MB-435 melanoma, -92.7% (active); with SW-620 colon, -74.5% (active); in the assay on MCF7 breast, -71.7% (active); with HCT-116 colon it was -85.5% (active). In addition, the growth in the assay with HCC-2998 colon was -91.4% (active); in the assay on KM12 colon, -72.3% (active).

For the molecule `COc1ccc(C(=O)c2sc3nc4c(cc3c2N)CCCC4)cc1OC`, the growth in the assay on T-47D breast was 15.5%; in the assay on BT-549 breast, 24.1%; in the assay with MDA-MB-435 melanoma, -9.21% (active); in the assay with SW-620 colon, 34.6%; with MCF7 breast, 27.1%; with HCT-116 colon, 19.4%. Further, the growth in the assay with HCC-2998 colon is 109%; with KM12 colon it was 26.9%.

With `CCN(CC)CCCC(C)Nc1ccnc2c(OC)cccc12` (stereo not given), the growth in the assay with T-47D breast is 119%; in the assay with BT-549 breast it was 118%; in the assay on MDA-MB-435 melanoma it was 118%; in the assay on SW-620 colon, 115%; in the assay on MCF7 breast it was 101%; with HCT-116 colon, 112%. The figures for the growth in the assay with HCC-2998 colon and in the assay on KM12 colon were 115% and 113%, respectively.

Take `COc1ccc(-c2cc(-c3ccc(N(C)C)cc3)nc(NC(=O)c3ccncc3)n2)cc1`: the growth with T-47D breast is 88.9%; in the assay on BT-549 breast it was 104%; in the assay on MDA-MB-435 melanoma, 104%; with SW-620 colon, 98.7%; with MCF7 breast, 78%; in the assay with HCT-116 colon, 94%. For the same molecule, the growth is 100% in the assay on HCC-2998 colon and 97.8% in the assay with KM12 colon.

As for `Nc1nc2c(c3ncccc13)C(c1ccc(Cl)c(Cl)c1)Cc1ncccc1-2` (stereo not given), the growth in the assay with T-47D breast was 16%; in the assay with BT-549 breast, 31.1%; in the assay on MDA-MB-435 melanoma, 6.95% (active); in the assay with SW-620 colon it was 21.7%; with MCF7 breast, 12.2%; with HCT-116 colon, 18.4%. Moreover, the growth in the assay with HCC-2998 colon was 41.7%; in the assay with KM12 colon it was 21.5%.

`COc1ccc(-c2nn(-c3ccccc3)cc2/C=C2\SC(=O)NC2=O)cc1`: the growth is 85.9% in the assay on T-47D breast; 101% with BT-549 breast; 108% in the assay with MDA-MB-435 melanoma; 107% in the assay with SW-620 colon; 85.2% in the assay on MCF7 breast; 95.1% with HCT-116 colon. In addition, the growth is 109% in the assay on HCC-2998 colon and 98.1% in the assay on KM12 colon.

With `COc1ccc2c(c1)C(=O)/C(=C/c1cccc(OCC(=O)Nc3nc4c(s3)CCCC4)c1)O2`, the growth was 47.1% with T-47D breast; -65.4% (active) in the assay on BT-549 breast; 27.3% in the assay with MDA-MB-435 melanoma; -61.6% (active) in the assay with SW-620 colon; 21.9% in the assay on MCF7 breast; -25.7% (active) in the assay on HCT-116 colon. Also, the growth in the assay with HCC-2998 colon is -66.7% (active); with KM12 colon it was -68.3% (active).

Take `O=C1c2cc3c(cc2-c2c1c1cc(F)c(F)cc1c(=O)n2C[C@H](O)CO)OCO3`: the growth is -9.55% (active) in the assay with T-47D breast; 0.808% (active) in the assay with BT-549 breast; -11% (active) in the assay with MDA-MB-435 melanoma; 11.7% with SW-620 colon; 3.86% (active) in the assay on MCF7 breast; 3.5% (active) with HCT-116 colon. The results for the growth with HCC-2998 colon and with KM12 colon were 10.7% and 5.01% (active), respectively.

As to `COc1ccc(CCN2CCCn3c2nc2ccccc2c3=O)cc1`, the growth with T-47D breast is 80.8%; in the assay on BT-549 breast, 29.5%; in the assay with MDA-MB-435 melanoma, -15.2% (active); with SW-620 colon, 27%; in the assay on MCF7 breast, 16.8%; with HCT-116 colon, 14.3%. Further, the values for the growth in the assay on HCC-2998 colon and with KM12 colon were 8.36% (active) and 14.7%, respectively.

For `Cc1ccc(NC(=O)c2sc3nc4c(cc3c2N)C(=O)CCC4)cc1C`, the growth with T-47D breast is 24.1%; in the assay on BT-549 breast, 48.7%; with MDA-MB-435 melanoma it was -55.5% (active); in the assay with SW-620 colon, 18.9%; with MCF7 breast, 10.7%; in the assay on HCT-116 colon, 28.4%. The growth in the assay on HCC-2998 colon was 27.3%; with KM12 colon it was 19.5%.

Regarding `COc1ccc2nc3cc(Cl)ccc3c(N3CCN(c4nccc(NCc5ccccc5)n4)CC3)c2c1`, the growth in the assay with T-47D breast is 41.8%; in the assay with BT-549 breast it was 27.5%; in the assay with MDA-MB-435 melanoma it was 73.9%; in the assay on SW-620 colon it was 68%; in the assay with MCF7 breast, 24.6%; with HCT-116 colon, 25.8%. Also, the results for the growth in the assay with HCC-2998 colon and in the assay on KM12 colon were 84.3% and 77%, respectively.

Regarding `CC(C)n1cc2c(N)ncnc2n1`, the growth was 93.9% in the assay with T-47D breast; 101% with BT-549 breast; 98.6% with MDA-MB-435 melanoma; 110% in the assay on SW-620 colon; 102% with MCF7 breast; 102% with HCT-116 colon. Moreover, the growth with HCC-2998 colon is 122%; with KM12 colon it was 111%.

Take `CC(C)c1c(C(=O)Nc2ccccc2)c(-c2ccccc2)c(-c2ccc(F)cc2)n1CC[C@@H]1CC=CC(=O)O1`: the growth with T-47D breast is 17.1%; with BT-549 breast it was -30.6% (active); with MDA-MB-435 melanoma it was 2.54% (active); in the assay with SW-620 colon it was -45.1% (active); with MCF7 breast, -22.8% (active); in the assay with HCT-116 colon, -62.5% (active). Besides, the growth in the assay with HCC-2998 colon is -69.8% (active); with KM12 colon, -60.7% (active).
